# From ChEMBL document CHEMBL1961873, “Compounds: GSK PKIS; Assays: Nanosyn kinase panel” (2012)
# Key:
# [1] = biological target: Sphingosine kinase 1 (Homo sapiens) (UniProt Q9NYA1); settings: at 1 µM;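 note: mean SPHK1 inhibition value reported from the GSK PKIS kinase panel screen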
# [2] = biological target: T1, Sphingosine kinase 2 (Homo sapiens) (UniProt Q9NRA0); settings: at 0.1 µM
# T1 sequence (whole entry): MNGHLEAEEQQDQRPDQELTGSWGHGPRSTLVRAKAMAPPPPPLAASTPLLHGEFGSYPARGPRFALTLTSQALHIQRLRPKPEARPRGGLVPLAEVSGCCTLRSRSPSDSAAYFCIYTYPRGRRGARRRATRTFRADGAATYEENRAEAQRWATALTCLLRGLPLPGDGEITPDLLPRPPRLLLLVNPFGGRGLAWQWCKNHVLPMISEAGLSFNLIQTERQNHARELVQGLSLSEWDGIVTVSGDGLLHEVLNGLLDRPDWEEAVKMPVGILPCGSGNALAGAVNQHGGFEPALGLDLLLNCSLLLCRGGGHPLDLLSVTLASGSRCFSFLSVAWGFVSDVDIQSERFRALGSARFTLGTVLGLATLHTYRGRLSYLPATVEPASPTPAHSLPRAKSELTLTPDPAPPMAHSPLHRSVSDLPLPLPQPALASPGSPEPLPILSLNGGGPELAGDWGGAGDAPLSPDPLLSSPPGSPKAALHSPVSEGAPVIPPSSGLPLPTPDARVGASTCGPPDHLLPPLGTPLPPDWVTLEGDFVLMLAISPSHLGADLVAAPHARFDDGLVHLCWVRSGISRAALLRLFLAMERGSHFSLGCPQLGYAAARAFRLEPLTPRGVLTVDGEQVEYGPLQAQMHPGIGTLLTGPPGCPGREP
# [3] = biological target: T1, Sphingosine kinase 2 (Homo sapiens); settings: at 1 µM
# [4] = biological target: Casein kinase II subunit alpha (Homo sapiens) (UniProt P68400); settings: at 0.1 µM
# Casein kinase II subunit alpha (Homo sapiens), sequence (P68400 whole entry, looked up): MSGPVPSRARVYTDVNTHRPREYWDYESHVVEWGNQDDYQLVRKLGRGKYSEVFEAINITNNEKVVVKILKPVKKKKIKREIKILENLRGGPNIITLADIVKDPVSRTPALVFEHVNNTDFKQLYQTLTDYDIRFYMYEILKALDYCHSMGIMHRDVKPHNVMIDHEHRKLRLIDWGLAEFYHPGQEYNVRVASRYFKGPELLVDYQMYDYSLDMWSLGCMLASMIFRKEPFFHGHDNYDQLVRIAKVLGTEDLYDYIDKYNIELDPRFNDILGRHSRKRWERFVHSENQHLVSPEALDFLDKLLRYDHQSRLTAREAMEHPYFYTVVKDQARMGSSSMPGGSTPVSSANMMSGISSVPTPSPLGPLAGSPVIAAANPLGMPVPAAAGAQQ
# [5] = biological target: Casein kinase II subunit alpha (Homo sapiens) (UniProt P68400); settings: at 1 µM
# [6] = biological target: T2, Inhibitor of nuclear factor kappa-B kinase subunit alpha (Homo sapiens) (UniProt O15111); settings: at 0.1 µM
# T2 sequence (whole entry): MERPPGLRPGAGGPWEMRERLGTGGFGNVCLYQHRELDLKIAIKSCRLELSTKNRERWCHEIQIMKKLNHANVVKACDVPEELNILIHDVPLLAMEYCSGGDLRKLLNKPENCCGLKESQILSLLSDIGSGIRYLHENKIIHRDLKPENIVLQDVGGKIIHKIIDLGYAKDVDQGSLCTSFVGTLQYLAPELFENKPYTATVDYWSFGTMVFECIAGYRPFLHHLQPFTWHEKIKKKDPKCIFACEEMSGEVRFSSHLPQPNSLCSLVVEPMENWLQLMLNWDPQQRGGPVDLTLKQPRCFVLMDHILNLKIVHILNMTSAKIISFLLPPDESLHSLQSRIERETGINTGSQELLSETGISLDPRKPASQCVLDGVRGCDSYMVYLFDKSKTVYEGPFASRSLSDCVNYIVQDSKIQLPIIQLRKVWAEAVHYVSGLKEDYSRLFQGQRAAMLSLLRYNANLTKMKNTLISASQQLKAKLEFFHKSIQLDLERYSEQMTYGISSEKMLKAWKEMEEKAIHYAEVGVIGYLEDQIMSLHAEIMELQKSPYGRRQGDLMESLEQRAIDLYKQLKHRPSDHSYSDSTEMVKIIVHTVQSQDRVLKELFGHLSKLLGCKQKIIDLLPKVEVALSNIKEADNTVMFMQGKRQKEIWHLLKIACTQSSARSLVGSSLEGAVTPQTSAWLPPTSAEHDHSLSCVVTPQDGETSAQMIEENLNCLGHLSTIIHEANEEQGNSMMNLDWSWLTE
# [7] = biological target: T2, Inhibitor of nuclear factor kappa-B kinase subunit alpha (Homo sapiens); settings: at 1 µM
# [8] = biological target: T3, Inhibitor of nuclear factor kappa-B kinase subunit beta (Homo sapiens) (UniProt O14920); settings: at 0.1 µM
# T3 sequence (whole entry): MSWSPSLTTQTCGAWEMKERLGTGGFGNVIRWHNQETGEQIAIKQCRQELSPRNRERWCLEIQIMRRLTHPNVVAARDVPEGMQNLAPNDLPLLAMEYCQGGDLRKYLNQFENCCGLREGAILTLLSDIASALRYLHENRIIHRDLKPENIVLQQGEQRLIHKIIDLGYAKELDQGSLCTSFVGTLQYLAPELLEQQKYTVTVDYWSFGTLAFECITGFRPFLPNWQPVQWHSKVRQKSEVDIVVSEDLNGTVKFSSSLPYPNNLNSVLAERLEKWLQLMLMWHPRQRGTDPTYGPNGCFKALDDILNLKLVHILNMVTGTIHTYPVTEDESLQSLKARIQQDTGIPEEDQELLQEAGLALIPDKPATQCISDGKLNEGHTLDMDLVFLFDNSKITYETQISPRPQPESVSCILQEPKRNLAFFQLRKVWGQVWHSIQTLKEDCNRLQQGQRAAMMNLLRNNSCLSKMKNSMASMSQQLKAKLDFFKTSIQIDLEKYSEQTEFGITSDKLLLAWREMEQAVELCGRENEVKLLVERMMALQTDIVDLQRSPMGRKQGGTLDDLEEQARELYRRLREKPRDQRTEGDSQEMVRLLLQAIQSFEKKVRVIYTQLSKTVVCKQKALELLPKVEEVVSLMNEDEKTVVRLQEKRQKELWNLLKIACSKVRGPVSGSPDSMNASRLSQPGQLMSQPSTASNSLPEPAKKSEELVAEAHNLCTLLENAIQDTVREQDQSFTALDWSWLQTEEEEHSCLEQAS
# [9] = biological target: T3, Inhibitor of nuclear factor kappa-B kinase subunit beta (Homo sapiens); settings: at 1 µM
# [10] = biological target: T4, Inhibitor of nuclear factor kappa-B kinase subunit epsilon (Homo sapiens) (UniProt Q14164); settings: at 0.1 µM
# T4 sequence (whole entry): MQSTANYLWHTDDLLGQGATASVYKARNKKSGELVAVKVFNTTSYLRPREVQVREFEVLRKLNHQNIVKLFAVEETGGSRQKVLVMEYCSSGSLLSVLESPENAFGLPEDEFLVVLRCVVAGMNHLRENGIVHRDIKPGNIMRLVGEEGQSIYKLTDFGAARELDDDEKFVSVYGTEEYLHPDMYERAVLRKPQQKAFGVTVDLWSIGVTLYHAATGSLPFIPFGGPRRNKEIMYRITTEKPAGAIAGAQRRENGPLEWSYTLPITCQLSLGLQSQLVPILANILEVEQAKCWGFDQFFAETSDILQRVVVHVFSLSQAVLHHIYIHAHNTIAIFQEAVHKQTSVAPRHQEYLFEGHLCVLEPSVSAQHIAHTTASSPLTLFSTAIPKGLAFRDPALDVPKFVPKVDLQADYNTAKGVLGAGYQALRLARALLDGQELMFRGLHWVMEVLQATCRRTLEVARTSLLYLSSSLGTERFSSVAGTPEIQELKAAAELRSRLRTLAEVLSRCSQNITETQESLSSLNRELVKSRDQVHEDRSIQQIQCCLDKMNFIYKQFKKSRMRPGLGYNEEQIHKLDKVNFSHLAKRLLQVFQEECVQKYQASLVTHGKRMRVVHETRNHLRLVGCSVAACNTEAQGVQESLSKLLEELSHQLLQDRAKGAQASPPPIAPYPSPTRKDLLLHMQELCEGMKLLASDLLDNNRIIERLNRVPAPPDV
# [11] = biological target: T4, Inhibitor of nuclear factor kappa-B kinase subunit epsilon (Homo sapiens); settings: at 1 µM
# [12] = biological target: T5, Serine/threonine-protein kinase Nek1 (Homo sapiens) (UniProt Q96PY6); settings: at 0.1 µM
# T5 sequence (whole entry): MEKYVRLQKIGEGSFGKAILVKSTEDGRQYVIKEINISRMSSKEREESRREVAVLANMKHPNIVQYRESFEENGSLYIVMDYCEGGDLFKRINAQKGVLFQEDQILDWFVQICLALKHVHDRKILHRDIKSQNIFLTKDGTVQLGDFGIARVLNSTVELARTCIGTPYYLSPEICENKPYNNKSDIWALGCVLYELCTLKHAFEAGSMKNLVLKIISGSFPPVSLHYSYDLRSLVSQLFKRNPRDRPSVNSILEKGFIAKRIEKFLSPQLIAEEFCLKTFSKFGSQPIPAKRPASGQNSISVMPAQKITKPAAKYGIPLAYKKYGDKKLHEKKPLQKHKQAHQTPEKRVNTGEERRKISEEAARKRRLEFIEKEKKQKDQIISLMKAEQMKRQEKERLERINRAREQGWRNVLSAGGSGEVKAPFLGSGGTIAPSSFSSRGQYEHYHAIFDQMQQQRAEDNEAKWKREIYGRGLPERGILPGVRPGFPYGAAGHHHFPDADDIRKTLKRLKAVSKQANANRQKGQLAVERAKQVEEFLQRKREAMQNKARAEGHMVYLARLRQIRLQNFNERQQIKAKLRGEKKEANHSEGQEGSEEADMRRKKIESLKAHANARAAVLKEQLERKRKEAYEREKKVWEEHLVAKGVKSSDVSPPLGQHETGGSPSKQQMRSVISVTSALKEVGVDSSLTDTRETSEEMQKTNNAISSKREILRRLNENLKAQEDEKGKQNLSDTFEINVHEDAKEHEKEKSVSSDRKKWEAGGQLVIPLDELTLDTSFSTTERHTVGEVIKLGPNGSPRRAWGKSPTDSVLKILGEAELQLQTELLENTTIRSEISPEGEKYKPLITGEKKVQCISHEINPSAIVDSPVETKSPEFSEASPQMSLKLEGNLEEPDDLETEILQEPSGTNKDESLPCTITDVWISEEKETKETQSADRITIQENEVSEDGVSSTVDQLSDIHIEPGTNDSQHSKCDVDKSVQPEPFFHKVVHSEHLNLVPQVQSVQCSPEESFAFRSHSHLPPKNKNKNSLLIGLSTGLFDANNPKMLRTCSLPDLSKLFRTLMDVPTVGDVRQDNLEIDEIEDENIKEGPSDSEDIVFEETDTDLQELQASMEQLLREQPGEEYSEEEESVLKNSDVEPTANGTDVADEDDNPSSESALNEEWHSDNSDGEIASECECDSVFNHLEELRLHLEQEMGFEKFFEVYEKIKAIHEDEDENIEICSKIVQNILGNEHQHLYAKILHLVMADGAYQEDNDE
# [13] = biological target: T5, Serine/threonine-protein kinase Nek1 (Homo sapiens); settings: at 1 µM
# [14] = biological target: T6, Serine/threonine-protein kinase Nek2 (Homo sapiens) (UniProt P51955); settings: at 0.1 µM
# T6 sequence (whole entry): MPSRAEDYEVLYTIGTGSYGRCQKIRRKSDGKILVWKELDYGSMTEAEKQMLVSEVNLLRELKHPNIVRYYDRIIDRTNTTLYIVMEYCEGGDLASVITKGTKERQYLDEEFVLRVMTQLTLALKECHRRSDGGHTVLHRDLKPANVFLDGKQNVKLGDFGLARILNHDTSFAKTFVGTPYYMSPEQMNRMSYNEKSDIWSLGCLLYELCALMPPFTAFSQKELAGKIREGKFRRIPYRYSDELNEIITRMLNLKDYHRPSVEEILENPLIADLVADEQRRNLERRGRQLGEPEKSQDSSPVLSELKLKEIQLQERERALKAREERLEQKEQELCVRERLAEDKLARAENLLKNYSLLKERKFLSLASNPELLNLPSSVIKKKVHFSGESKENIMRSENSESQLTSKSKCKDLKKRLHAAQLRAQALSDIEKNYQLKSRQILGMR
# [15] = biological target: T6, Serine/threonine-protein kinase Nek2 (Homo sapiens); settings: at 1 µM
# [16] = biological target: Serine/threonine-protein kinase Nek6 (Homo sapiens) (UniProt Q9HC98); settings: at 0.1 µM
# Serine/threonine-protein kinase Nek6 (Homo sapiens), sequence (Q9HC98 whole entry): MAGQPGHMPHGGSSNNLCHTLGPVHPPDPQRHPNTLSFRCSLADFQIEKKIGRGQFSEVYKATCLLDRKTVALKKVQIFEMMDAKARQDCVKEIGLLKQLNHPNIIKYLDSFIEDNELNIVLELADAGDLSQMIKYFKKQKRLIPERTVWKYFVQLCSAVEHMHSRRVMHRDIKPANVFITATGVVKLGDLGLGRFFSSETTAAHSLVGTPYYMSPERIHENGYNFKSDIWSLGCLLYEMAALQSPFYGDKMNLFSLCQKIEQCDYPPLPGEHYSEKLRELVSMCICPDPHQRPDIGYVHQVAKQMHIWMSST
# [17] = biological target: Serine/threonine-protein kinase Nek6 (Homo sapiens) (UniProt Q9HC98); settings: at 1 µM
# [18] = biological target: Serine/threonine-protein kinase Nek7 (Homo sapiens) (UniProt Q8TDX7); settings: at 0.1 µM
# Serine/threonine-protein kinase Nek7 (Homo sapiens), sequence (Q8TDX7 whole entry, looked up): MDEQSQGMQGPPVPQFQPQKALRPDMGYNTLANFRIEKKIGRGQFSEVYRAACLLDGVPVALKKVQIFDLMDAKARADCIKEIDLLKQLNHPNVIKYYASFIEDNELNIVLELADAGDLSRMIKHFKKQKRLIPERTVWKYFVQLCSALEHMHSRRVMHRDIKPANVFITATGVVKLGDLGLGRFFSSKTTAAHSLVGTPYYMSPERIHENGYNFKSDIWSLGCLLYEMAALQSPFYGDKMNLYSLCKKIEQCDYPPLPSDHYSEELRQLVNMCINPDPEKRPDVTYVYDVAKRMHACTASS
# [19] = biological target: Serine/threonine-protein kinase Nek7 (Homo sapiens) (UniProt Q8TDX7); settings: at 1 µM
# [20] = biological target: T7, Serine/threonine-protein kinase Nek9 (Homo sapiens) (UniProt Q8TD19); settings: at 0.1 µM;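 note: reported value is the mean percent inhibition of NEK9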
# T7 sequence (whole entry): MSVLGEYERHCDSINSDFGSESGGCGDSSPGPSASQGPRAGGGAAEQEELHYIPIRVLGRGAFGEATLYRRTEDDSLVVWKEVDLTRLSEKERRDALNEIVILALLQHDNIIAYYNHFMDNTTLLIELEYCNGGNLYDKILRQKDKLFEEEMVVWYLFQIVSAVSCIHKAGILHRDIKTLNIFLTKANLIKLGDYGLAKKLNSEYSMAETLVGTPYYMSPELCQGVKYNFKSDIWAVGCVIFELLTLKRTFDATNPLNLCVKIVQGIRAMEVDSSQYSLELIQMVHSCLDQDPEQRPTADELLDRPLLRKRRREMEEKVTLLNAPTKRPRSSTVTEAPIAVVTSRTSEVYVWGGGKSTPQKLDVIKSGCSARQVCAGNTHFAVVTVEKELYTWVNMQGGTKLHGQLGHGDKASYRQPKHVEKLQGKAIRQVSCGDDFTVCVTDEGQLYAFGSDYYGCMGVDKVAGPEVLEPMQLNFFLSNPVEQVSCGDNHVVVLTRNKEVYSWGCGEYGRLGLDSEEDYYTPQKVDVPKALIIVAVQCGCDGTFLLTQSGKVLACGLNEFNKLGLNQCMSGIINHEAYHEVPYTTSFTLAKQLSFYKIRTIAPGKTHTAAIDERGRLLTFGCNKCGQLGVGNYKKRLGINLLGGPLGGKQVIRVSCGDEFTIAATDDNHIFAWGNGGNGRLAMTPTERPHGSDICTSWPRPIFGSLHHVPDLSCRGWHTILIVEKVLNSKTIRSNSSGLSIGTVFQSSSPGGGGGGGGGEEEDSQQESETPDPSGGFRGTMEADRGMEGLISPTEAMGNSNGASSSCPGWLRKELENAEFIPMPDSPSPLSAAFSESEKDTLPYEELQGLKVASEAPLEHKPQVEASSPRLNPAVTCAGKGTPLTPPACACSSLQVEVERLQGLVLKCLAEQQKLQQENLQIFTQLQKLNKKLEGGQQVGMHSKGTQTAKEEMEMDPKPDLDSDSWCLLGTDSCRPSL
# Sphingosine kinase 1 (Homo sapiens), sequence (Q9NYA1 whole entry): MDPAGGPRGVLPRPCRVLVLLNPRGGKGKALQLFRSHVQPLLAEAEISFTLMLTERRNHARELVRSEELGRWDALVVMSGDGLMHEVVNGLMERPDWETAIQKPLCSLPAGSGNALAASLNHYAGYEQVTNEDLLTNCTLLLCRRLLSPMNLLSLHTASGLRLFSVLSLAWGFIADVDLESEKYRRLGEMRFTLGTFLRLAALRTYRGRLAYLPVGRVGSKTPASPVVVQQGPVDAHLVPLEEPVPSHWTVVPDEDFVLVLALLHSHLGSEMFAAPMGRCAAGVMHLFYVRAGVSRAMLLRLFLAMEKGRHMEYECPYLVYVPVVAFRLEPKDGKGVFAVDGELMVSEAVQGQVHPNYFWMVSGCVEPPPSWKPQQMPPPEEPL
structure (smiles),measurement,setting,value
c1cnn2ncc(-c3ccnc(NCCCN4CCOCC4)n3)c2c1,inhibition,[1],-3.67%
same,inhibition,[2],2.35%
same,inhibition,[3],0%
same,inhibition,[4],1.83%
same,inhibition,[5],4.66%
same,inhibition,[6],8.06%
same,inhibition,[7],9.01%
same,inhibition,[8],5.79%
same,inhibition,[9],4.44%
same,inhibition,[10],9.87%
same,inhibition,[11],13.4%
same,inhibition,[12],1.91%
same,inhibition,[13],0.27%
same,inhibition,[14],4.15%
same,inhibition,[15],4.3%
same,inhibition,[16],0.45%
same,inhibition,[17],2.66%
same,inhibition,[18],5.96%
same,inhibition,[19],1.47%
same,inhibition,[20],14.8%
